GLP1R inv ag = GLP-1 receptor (human) inverse agonism | AID 624417 | Potency, µM (titrated, usually from 38.3 µM), inactives show top-dose activity change, negative = inhibition, most hits filed as inhibitors | HEK293 GLP-1R CRE-luciferase, luminescence, 24 h; GLP-1R form is constitutively active | P43220 | 410,000 compounds, 1.6% hits; also: % is scaled to controls: 0 for no effect and ±100 for the full control effect; nearly all actives have a fitted effect of over 55% in size
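Inverse agonism was detected as reduced cAMP-driven luciferase luminescence after 24 h compound treatment. The cells were HEK293 clones expressing constitutively active human GLP-1R with the reporter. Reporter-only and GPR119 cell lines served as counterscreen controls.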
PTHR1 agonist = PTHR1 (human) receptor agonism | 410,000 compounds, 0.075% hits | Potency, µM (titrated, usually from 115 µM), inactives show at the highest dose activation, most hits filed as activators | HEK293 GP2 PTHR1 cells, GloSensor cAMP luminescence, 1 h; also: nearly all actives have a fitted effect of over 55% in size
Target sequence (Q03431 whole entry, looked up): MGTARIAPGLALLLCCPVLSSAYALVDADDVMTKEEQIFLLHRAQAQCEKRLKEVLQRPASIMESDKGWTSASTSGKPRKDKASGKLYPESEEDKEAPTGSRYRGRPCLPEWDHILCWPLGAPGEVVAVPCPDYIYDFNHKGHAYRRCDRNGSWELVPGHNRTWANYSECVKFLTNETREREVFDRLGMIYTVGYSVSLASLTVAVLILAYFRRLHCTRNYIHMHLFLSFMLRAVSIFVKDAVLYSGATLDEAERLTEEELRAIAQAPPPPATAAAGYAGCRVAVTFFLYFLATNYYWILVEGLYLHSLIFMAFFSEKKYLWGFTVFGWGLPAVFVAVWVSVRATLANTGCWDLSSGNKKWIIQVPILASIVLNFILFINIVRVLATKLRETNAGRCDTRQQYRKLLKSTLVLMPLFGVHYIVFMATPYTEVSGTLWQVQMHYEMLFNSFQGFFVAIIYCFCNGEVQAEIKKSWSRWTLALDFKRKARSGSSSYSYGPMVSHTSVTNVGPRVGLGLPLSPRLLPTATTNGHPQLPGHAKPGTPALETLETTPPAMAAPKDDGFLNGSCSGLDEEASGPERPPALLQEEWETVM
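HEK-293-derived GP2 cells expressing PTHR1 and a GloSensor cAMP reporter, 3,000/well, plated overnight, given luciferin plus IBMX (each 0.5 mM as added) for 1 h at 37 °C, then compound for 1 h at 37 °C. Luminescence was read after 15 min at room temperature.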
GLP1R cytotox = cytotoxicity in counter-screen for GLP-1R inverse agonists | AID 624418 | 410,000 compounds, 0.13% hits | Potency, µM (highest dose often 38.3 µM), for inactives: top-dose activity change, negative = inhibition, hits mostly inhibitors | HEK293 cAMP-luciferase reporter cells, luminescence, 24 h;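 also: loss of luciferase light is scored as toxicity; % is scaled to controls: 0 for no effect and ±100 for the full control effect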
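1536-well qHTS counterscreen of the MLSMR; 200 cells/uL, 12 h pre-incubation, 23 nL cpd, 24 h at 37 deg C 5% CO2, luciferase detection reagent, 12 min RT, luminescence. Inhibition = undesired.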
GLP1R ag = agonists of human GLP-1 receptor; HEK293 GLP-1R CRE-luciferase, luminescence, 4-6 h; cells express a hypersensitive GLP-1R form; Potency, µM (series often up to 45.6 µM), without a hit: at the top dose activation, usual class: activators; 380,000 compounds, 0.007% hits; AID 624172; also: % of control where 0% means no effect
* hit, by the source's call; i = inactive; ? = inconclusive; nt = no result given; [ ] = another dose, or the depositor's remark. Most compounds without a hit are left out; they make up all but 1.7% or so of the library. Calls follow the shape of the dose curve; as a rule, active = well fitted curve in the direction sought with a large enough effect; inconclusive = small, poorly fitted or top-dose-only effect, or another doubt; inactive = no such curve, though single readings can be large; an effect the other way counts as inactive or inconclusive. Potency is read from the fitted curve at half-maximal effect.

SMILES	GLP1R inv ag	PTHR1 agonist	GLP1R cytotox	GLP1R ag
Cc1c(Br)c([N+](=O)[O-])nn1C(C)C(=O)N1CCCc2ccccc21 (stereo not given)	10µM*	-25%	-22%	-4%
CC(C)(C)C1CCC(=NNc2nc3ccccc3[nH]2)CC1 (stereo not given)	?	-13%	-25%	10%
CN(C)C(=O)N1CCN(S(=O)(=O)c2ccc3ccccc3c2)CC1	12%	i	-12%	-3%
COc1ccc(C(C(=O)NC(C)(C)C)n2c(=O)c(-c3cc4ccccc4[nH]3)nc3ccccc32)cc1 (stereo not given)	10µM*	-11%	i	nt
Cc1ccccc1NC(=O)Nc1nnc(N2CCCCCC2)s1	15%	i	-2%	nt
O=C(CCc1ccc(S(=O)(=O)NC2CCCCC2)cc1)N(Cc1ccccc1)Cc1ccccc1	8.9µM*	-6%[57.5 µM]	-1%	-4%
N[C@@H](C(=O)N[C@H]1C(=O)N2C(C(=O)O)=C(Cl)CC[C@H]12)c1ccccc1	nt	nt	nt	-3%
O=C(CSc1nnc(Cc2cccs2)n1CCc1ccccc1)N1CCCc2ccccc21	10µM*	-8%[57.5 µM]	-35%	-8%
COc1cc(Cl)c(NC(=O)CN2C(=O)c3cccnc3Sc3ccccc32)c(OC)c1	12%	-18%	-2%	nt
COc1cccc(C(=O)Nn2c(-c3cccs3)nc3ccccc3c2=O)c1OC	-30%	-12%	-9%	10%
[O-]/C(=C(\C(=S)Nc1ccc(SC(F)F)cc1)[n+]1cccc(CO)c1)c1ccc(Cl)s1	5µM*	-10%	?	10%
CCOc1cc(CNc2ccc3c(c2)OCCO3)cc(Br)c1OCC	2.2µM*	-9%[57.5 µM]	-29%	1%
O=[N+]([O-])c1cc(C(F)(F)F)ccc1NCCNC(=S)Nc1ccc(Cl)cc1	11µM*	-22%	-57%	-6%
Cc1ccc([N+](=O)[O-])cc1N=C(c1cccc(Br)c1)N1CCOCC1	7.9µM*	-8%[57.5 µM]	-5%	6%
Cc1cccc(/C=C2\Sc3ccc(C(=O)NCC4CCCO4)cc3N(C)C2=O)c1 (stereo not given)	13µM*	-11%	-1%	-3%
CCCCCCCCCCCCCCNCCO	nt	nt	nt	11%
O=C(Nc1ccc(F)c(F)c1)c1cc(S(=O)(=O)NC2CCCC2)ccc1F	10µM*	i	-3%	nt
CCOC(=O)N1CCN(C(=O)c2ccc3c(c2)N(Cc2ccccc2F)C(=O)c2ccccc2S3(=O)=O)CC1	-2%	-13%	0%	1%
COc1ccccc1CNC(=O)c1c2c(nc3ccccc13)C(=O)N(C1CCCCC1)C2	-9%	-34%	-2%	nt
CCc1ccc(C(=O)c2cn(CC(=O)Nc3ccc(F)cc3)c3ccc(OC)cc3c2=O)cc1	-15%	i	1%	-1%
CCCn1c(NC(=O)c2ccc(C)cc2)nc2ccccc21	?	i	-5%	-8%
CNc1ccccc1C(C)(C)c1cc(-c2ccco2)n[nH]1	7.9µM*	-19%[57.5 µM]	1%	2%
CCCCNCC1C(Oc2ccc(Cl)cc2)C(=O)N1c1ccccc1C (stereo not given)	10µM*	-9%	?	3%
O=c1[nH]c(=O)c2nc(-c3ccc(Cl)cc3)cnc2[nH]1	8%	14µM*	i	6%
CC1CCn2c(nc3cc(C(=O)NCc4ccc(OC(C)C)cc4)ccc32)C1 (stereo not given)	12%	-11%	1%	nt
SMILES	GLP1R inv ag	PTHR1 agonist	GLP1R cytotox	GLP1R ag
O=C(CN(Cc1ccccc1)S(=O)(=O)c1ccccc1)N/N=C/c1ccc2c(c1)OCO2	30%	-14%[57.5 µM]	?	6%
CCC(Sc1ncccc1C(=O)Oc1ccccc1Cl)C(=O)Nc1ccccc1OC (stereo not given)	-6%	i	10%	nt
CCOc1ccc(NC(=O)c2cnn(-c3ccc(C)c(C)c3)c2C2CCN(C(=O)OC(C)(C)C)CC2)cc1	15%	i	1%	nt
O=C(c1cc2ccccc2o1)N1CCN(C/C=C/c2ccccc2)CC1	11µM*	-31%	4%	9%
COc1ccc(CC(=O)NC(c2ccccc2)c2ccc(C)cc2)c(OC)c1 (stereo not given)	8.9µM*	-7%	-18%	20%
CCC(=O)N(C1=C(NC(C)C)C(=O)c2ccccc2C1=O)C(C)C	9%	-36%	-18%	0%
CC(C)(C)n1nnnc1C(c1cccnc1)N(Cc1ccccc1)Cc1ccco1 (stereo not given)	108%	i	63%	0%
COc1ccccc1CNC(=O)CSCc1nc(-c2ccc(OC)c(OC)c2)oc1C	21%	-59%	1%	nt

Screening data as filed in PubChem.
